# ClpP mod: qHTS Assay for Activators of ClpP | purified B. subtilis ClpP, FRET peptide cleavage, 20 min | Potency, µM (highest dose often 57.5 µM), for inactives: top-dose activity change, negative = active | ATP-dependent Clp protease proteolytic subunit (Bacillus subtilis (strain 168)), P80244 | AID 651965, 2013 | 340,000 compounds, 1.9% hits; active = well fitted falling curve with a large enough effect; inconclusive = small, poorly fitted or top-dose-only effect; inactive = no such curve, though single readings can be large or run the other way; note: the source files actives as falling curves though it sought activators and does not explain the sign; nearly all actives have a fitted effect of over 65% in size
#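 Purified B. subtilis ClpP, 10 microg/mL final in Tris/HCl pH8 with KCl, BSA, glycerol and Tween-20, cleaved an Abz/nitrotyrosine-quenched decapeptide. Fluorescence (ex 320, em 430) was read at 0 and 20 min at room temperature. Delta was normalized to 5.8 microM ADEP and DMSO/no-enzyme controls.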
# Mm-Cpn inhibitor: blocks the Methanococcus maripaludis chaperonin Mm-Cpn; 330,000 compounds, 0.031% hits; Potency, µM (titrated, usually from 76.9 µM), for inactives: at the top dose activity, negative = inhibition, actives largely listed as inhibitors; AID 504842; purified Mm-Cpn ATPase, ADP Transcreener TR-FRET; note: % is set by controls: 0 for no effect and ±100 for the full control effect; nearly all actives have a fitted effect of over 80% in size
#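 Purified archaeal Mm-CPN (25nM final) preincubated 10 min at 37degC with compound, then 10uM ATP for 30 min at 37degC; ADP measured by HTRF Transcreener TR-FRET; buffer 30 mM TRIS pH 7.4, 100mM KCl, 5mM MgCl2, 1mM DTT.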
# Eya2 inh: blocks the phosphatase activity of human Eya2 | recombinant Eya2, OMFP fluorescence dephosphorylation (OMFP is methylfluorescein phosphate) | Potency, µM (highest dose often 76.9 µM), without a hit: at the highest dose activity, negative = inhibition, most hits filed as inhibitors | 330,000 compounds, 0.006% hits | AID 488837; note: % is set by controls: 0 for no effect and ±100 for the full control effect
#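 Eya2 protein (added as 0.2 uM solution) was preincubated with compound for 10 min at ambient temperature in 50 mM HEPES pH 7.5, 50 mM NaCl, 5 uM MgCl2, 0.05% BSA, 1 mM DTT. OMFP (added at 50 uM) then reacted 10 min; fluorescence read at 485/525 nm.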
# Integrin act MD: integrin-mediated muscular dystrophy alleviation activation; alpha7betagal myoblasts, beta-gal FDG fluorescence, 48 h; 350,000 compounds, 0.064% hits; Potency, µM (doses to about 38.3 µM), for inactives: at the highest dose activation, usual class: activators;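 note: 100% = response of the positive control SU9516; nearly all actives have a fitted effect of over 60% in size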
#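 alpha7betagal+/- myoblasts (passage 13, 250/well) treated 48 h at 37C with compounds at 1:260 dilution of DMSO stock. Lysed, then beta-galactosidase activity read as FDG fluorescence (ex 480/em 540) after 30 min, with pre-read for autofluorescence.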
# USP2a inh: USP2a (human) protease inhibition | 330,000 compounds, 0.01% hits | USP2 core, Ub-CHOP2 coupled fluorogenic reporter, 485/531 | Potency, µM (series often up to 38.3 µM), inactives show at the top dose activity change, negative = inhibition, usual class: inhibitors;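 note: plate controls were DMSO wells for no effect and full inhibition by NEM control for full effect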
#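 USP2 core (10nM final) preincubated 30min RT with compound in 20mM Tris-HCl pH 8.0, 2mM CaCl2, 2mM beta-mercaptoethanol, 0.05% CHAPS; 25nM Ub-CHOP2 plus 25nM reporter substrate added, fluorescence (Ex485/Em531) read after 60min.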
# p53 reactivation: mutant p53 re-activation in reporter cells; H1299 p53-A138V BP100-luciferase reporter, luminescence, 24 h; Potency, µM (top dose mostly 92.2 µM), for inactives: at the highest dose activity change, positive = activation, hits mostly activators; 320,000 compounds, 0.063% hits; AID 504706; note: % of control where 0% means no effect; nearly all actives have a fitted effect of over 45% in size
#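 p53-null H1299 cells stably carrying temperature-sensitive p53-A138V and a BP100-luciferase reporter were pinned with compounds (4-point, 1:5 series) and held 24 hrs at 37 deg C. Luminescence was read 10 min after detection reagent.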
# * hit, by the source's call; u = inconclusive; x = no result given; [ ] = remark or other dose. The sample as a whole holds a higher share of hits than the screen did. Unless noted, calls come from the whole dose curve; as a rule, active = well fitted curve in the direction sought with a large enough effect; inconclusive = small, poorly fitted or top-dose-only effect, or another doubt; inactive = no such curve, though single readings can be large; an effect the other way counts as inactive or inconclusive. Potency is the fitted concentration of half-maximal effect.
SMILES,ClpP mod,Mm-Cpn inhibitor,Eya2 inh,Integrin act MD,USP2a inh,p53 reactivation
O=C(CN1C(=O)NC2(CCOc3ccccc32)C1=O)NCc1ccccc1 (centres undefined),11.2µM*,-0.2%,-1.8%,-13.9%,4.9%,-1.4%
Cc1ccc2[nH]c(=O)c(C(c3nnnn3CC3CCCO3)N3CCc4ccccc4C3)cc2c1 (centres undefined),-19.3%,-2.1%,3.6%,-52.0%,-0.1%,-0.8%
COc1ccc(/C=N/NC(=O)CCc2n[nH]c(=O)[nH]c2=O)cc1OC,-6.3%,-0.9%,-1.7%,34.4%,0.3%,1.0%
COC(=O)C1=CNC=C(C(=O)OC)C1c1ccc(C(=O)OC)cc1,28.2µM*,-0.2%,-13.1%,0.4%,1.6%,-0.6%
Cc1ccc(Cn2c(N)c(S(=O)(=O)c3cccs3)c3nc4ccccc4nc32)cc1,3.16µM*,-3.1%,4.2%,0.2%,-9.9%,-13.7%
CC(=O)Nc1nc2n(n1)C(c1ccc(Cl)cc1)C=C(C)N2 (centres undefined),3.16µM*,-4.5%,10.4%,17.9%,0.8%,-6.7%
COC(=O)c1ccc(Sc2ccc(C)cc2)c(N)c1,28.2µM*,-11.8%,-21.9%,-0.5%[7.66 µM],-7.5%,u
COC(=O)c1ccc2c(=O)n(CCCCCC(=O)NCc3ccc(OC)cc3)c(=O)[nH]c2c1,-14.8%,x,x,x,x,x
CCC1CCc2sc(C(=O)O)cc2C1 (centres undefined),-1.7%,-5.0%,8.6%,-8.3%,0.2%,-1.7%
CN1CCN(c2ccc(S(=O)(=O)N3CCCCC3)cc2NC(=O)c2ccc3ccccc3c2)CC1,20µM*,-0.4%,8.9%,-55.9%,-6.8%,-8.6%
COc1ccc(NC(=O)CSc2nnc3ccc(-c4ccccn4)nn23)cc1,15.8µM*,1.1%,33.6%,0.0%,0.7%,5.0%
CC(OC(=O)Cc1ccsc1)C(=O)Nc1ccc(Cl)cn1 (centres undefined),25.1µM*,-2.1%,16.5%,-3.8%,1.5%,-5.0%
CCc1ccc(-c2cn3c(n2)sc2cc(C(=O)NCCC4=CCCCC4)ccc23)cc1,25.1µM*,x,x,x,x,x
O=C1CC(C(=O)Nc2ccc(O)c(C(=O)O)c2)C(c2ccccc2)O1 (centres undefined),25.1µM*,-3.1%,6.4%,-6.0%,0.3%,0.5%
Cc1cccc(N2CC(C(=O)OCC(=O)Nc3sccc3C(N)=O)CC2=O)c1C (centres undefined),x,-1.7%,-3.6%,25.9%,2.1%,6.0%
O=C(CSc1nc2c([nH]c3ccccc32)c(=O)n1-c1ccccc1)N1CCc2ccccc21,28.2µM*,x,x,x,x,x
CC1CC(C(F)(F)F)n2nc(C(=O)O)cc2N1 (centres undefined),1.2%,0.3%,-10.9%,1.9%,2.7%,0.2%
O=C(Cc1ccc(OCCC2CCCCC2)cc1)NO,-3.9%,x,x,x,x,x
COCc1cc(C)n(CC(=O)Nc2ccccc2C(=O)OC)c(=O)c1C#N,17.8µM*,-8.1%,5.5%,1.9%,6.3%,18.6%
CCOc1ccc(-n2cnnn2)cc1S(=O)(=O)Nc1c(C)cccc1C,-7.3%,0.8%,5.9%,-13.9%,-0.9%,-11.2%
O=C(COc1ccc(Br)cc1CO)Nc1ccccc1F,10µM*,-0.2%,4.5%,25.8%,0.9%,11.8%
CCCCNC(=O)c1ccc2c(c1)NC(=O)C(CS(=O)(=O)Cc1cccc(C)c1)N2 (centres undefined),31.6µM*,x,x,x,x,x
COc1ccc(Cn2c(N)c(S(=O)(=O)c3cccs3)c3nc4ccccc4nc32)cc1,8.91µM*,-17.4%,17.2%,17.2%,-0.8%,-6.1%
O=C(CCCOc1ccccc1)Nc1ccc(Br)cc1,1.0%,x,x,15.2%,x,x
CC(C)(C)c1nnc(NC(=O)NS(=O)(=O)c2ccccc2)s1,20µM*,0.8%,-2.0%,-15.0%,-0.1%,-0.5%
SMILES,ClpP mod,Mm-Cpn inhibitor,Eya2 inh,Integrin act MD,USP2a inh,p53 reactivation
CC1=C(C(=O)Nc2ccc(C)cn2)C(c2cnn(C)c2)C2=C(CCCC2=O)N1 (centres undefined),6.31µM*,0.3%,-3.4%,18.9%,1.6%,-3.1%
CCN(C(=O)Cc1cccs1)c1nnc(-c2cc(OC)c(OC)c(OC)c2)s1,22.4µM*,-6.2%,-14.9%,-10.0%,0.2%,-13.7%
C=C(C)COc1ccc(-c2nc(N)ncc2-c2ccc(OC)cc2)c(O)c1,x,-3.4%[15.4 µM],-0.5%,x,-7.2%,-23.3%
COc1cccc(OC)c1OCCN(C)C,-2.0%,-0.1%,6.8%,8.0%,0.0%,2.3%
NC(=O)c1ccccc1N=Cc1cccnc1,x,x,x,-12.0%,x,x
Cc1cc(C)nc(N2CCCC(C(=O)NC3CCCC3)C2)n1 (centres undefined),22.4µM*,0.1%,-1.2%,-4.6%,-1.2%,-10.8%
CCOc1ncccc1C(=O)OC(C)C(=O)Nc1ccc(Cl)cn1 (centres undefined),-2.0%,1.0%,0.6%,21.9%,-0.1%,-1.1%
CCCOc1ccc(-c2c(=O)n(OCc3ccc([N+](=O)[O-])cc3)c3ccccc3[n+]2[O-])cc1,28.2µM*,-3.1%,-2.2%,12.1%,-0.1%,-8.1%
O=C(NCc1ccco1)c1ccc2c(c1)C(=O)N(Cc1ccccc1)C2=O,28.2µM*,-0.6%,-22.6%,-5.6%,-4.4%,2.8%
C=CCN(c1ccccc1)S(=O)(=O)c1cccc(C(=O)NCC2CCCO2)c1 (centres undefined),28.2µM*,-0.9%,-9.5%,-16.1%,1.0%,17.4%
CCn1cc(/C=C(\NC(=O)c2ccc(OC)c(OC)c2)C(=O)NCCCn2ccnc2)c2ccccc21,-3.5%,x,x,x,x,x
Cc1ccc2nc(CO)[nH]c2c1,1.4%,x,x,x,x,x
CC(NC(=O)c1cccs1)C1CCCO1 (centres undefined),28.2µM*,-0.6%,7.3%,26.9%,1.6%,3.3%
Cc1cccc(-n2cnc(C(=O)O)c2)n1,x,-0.6%,1.8%,12.0%,5.4%,-4.1%
COc1ccc(NC(=O)C(=O)NCC(c2ccc3c(c2)OCO3)N2CCN(C)CC2)cc1 (centres undefined),-0.1%,x,x,x,x,x
CC1CCC(NC(=O)CN2CCN(S(=O)(=O)c3ccc(Br)s3)CC2)CC1 (centres undefined),-3.5%,x,x,11.5%,x,x
Cc1ccc(OCC(=O)Nc2ccc(O)c(C(=O)O)c2)cc1C,22.4µM*,-2.2%,13.4%,-12.1%,1.2%,0.2%
Fc1ccccc1N1CC(c2ccccc2)C(c2cccs2)=N1 (centres undefined),15.8µM*,-3.8%,18.6%,26.5%,2.8%,1.2%
Cc1cc(C)cc(OCC(=O)Nc2cccc(-c3nc4ccccc4[nH]3)c2)c1,4.3%,x,x,x,x,x
CCCCCCNC(=O)Cc1c(O)c2ccccc2[nH]c1=O,28.2µM*,0.9%,-21.5%,6.1%,0.9%,3.9%
